Experimental data reported in PubChem BioAssay.
Several values for one entry are separate records, joined by “and”; a condition that tells them apart may be missing. Equal entries are not always repeated. Activity calls are given as the source filed them.

What was measured:
[1] = anti-His antibody binders, primary screen, artefact control for SMM control protein annotation, biochemical, small-molecule microarray, 635 nm fluorescence (AID 1128); conditions: anti-His Alexa647 antibody binding, higher = more signal;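 note: score merges feature fluorescence with signal-to-noise for each printed compound spot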
[2] = system: Human papillomavirus type 1a E7 protein (residues 1-88); assay: HPV1a E7 small-molecule binders, primary screen, biochemical, small-molecule microarray, residues 1-88, 635 nm (AID 1129); conditions: small-molecule microarray binding, fluorescence 635 nm; higher = more signal
[3] = target: Focal adhesion kinase 1 (Homo sapiens) (UniProt Q05397); assay: small-molecule microarray binders of FAK, primary screen, biochemical, 635/667 nm fluorescence, BSA, DTT (AID 1130); conditions: PTK2 binding, 635 nm fluorescence, higher = more signal;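 note: composite of spot emission at 667 nm and signal to noise over triplicate slides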
Sequence of Focal adhesion kinase 1 (Homo sapiens) (Q05397 whole entry, looked up): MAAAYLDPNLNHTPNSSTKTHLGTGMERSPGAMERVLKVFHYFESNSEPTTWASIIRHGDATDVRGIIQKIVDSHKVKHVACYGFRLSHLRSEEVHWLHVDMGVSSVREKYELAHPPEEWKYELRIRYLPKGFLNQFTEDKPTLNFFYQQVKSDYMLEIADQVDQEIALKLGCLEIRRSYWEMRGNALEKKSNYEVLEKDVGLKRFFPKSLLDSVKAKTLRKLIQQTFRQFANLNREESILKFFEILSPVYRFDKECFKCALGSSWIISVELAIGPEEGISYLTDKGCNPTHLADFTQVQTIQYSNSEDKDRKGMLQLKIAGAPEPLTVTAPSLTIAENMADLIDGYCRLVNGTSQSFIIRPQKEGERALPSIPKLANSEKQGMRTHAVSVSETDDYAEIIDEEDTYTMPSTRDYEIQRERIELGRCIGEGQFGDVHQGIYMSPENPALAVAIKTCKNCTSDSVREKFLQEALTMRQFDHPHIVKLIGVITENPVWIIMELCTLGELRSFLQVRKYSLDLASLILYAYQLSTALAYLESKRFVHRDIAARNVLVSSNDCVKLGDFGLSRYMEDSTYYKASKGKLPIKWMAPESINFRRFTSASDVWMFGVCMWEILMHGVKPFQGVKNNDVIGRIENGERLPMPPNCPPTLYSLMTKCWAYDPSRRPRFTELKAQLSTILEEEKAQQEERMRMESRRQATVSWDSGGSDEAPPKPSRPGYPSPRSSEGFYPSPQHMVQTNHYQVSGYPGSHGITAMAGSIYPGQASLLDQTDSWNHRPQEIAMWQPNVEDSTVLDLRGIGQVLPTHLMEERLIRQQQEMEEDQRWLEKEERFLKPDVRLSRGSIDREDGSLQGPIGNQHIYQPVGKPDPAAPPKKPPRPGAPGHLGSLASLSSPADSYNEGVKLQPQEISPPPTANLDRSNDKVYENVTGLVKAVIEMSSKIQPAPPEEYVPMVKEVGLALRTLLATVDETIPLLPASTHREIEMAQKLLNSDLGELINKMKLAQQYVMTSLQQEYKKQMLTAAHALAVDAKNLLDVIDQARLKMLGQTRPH

[4] = system: Fibrinogen (Alexa647-labelled); assay: fibrinogen binders on compound microarrays, profiling panel, artefact control for SMM control-protein annotation, biochemical, small-molecule microarray, 635/667 nm fluorescence (AID 1131); conditions: fibrinogen-A647 binding fluorescence, higher = more signal;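 note: z-score merges 667 nm fluorescence with per-spot signal-to-noise over triplicate slides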
[5] = target: Follistatin (Homo sapiens) (UniProt P19883); assay: follistatin binders on small-molecule microarrays, primary screen, biochemical, small-molecule microarray, 635/667 nm fluorescence (AID 1132); conditions: FST binding, 635 nm fluorescence, higher = more signal
Sequence of Follistatin (Homo sapiens) (P19883 whole entry, looked up): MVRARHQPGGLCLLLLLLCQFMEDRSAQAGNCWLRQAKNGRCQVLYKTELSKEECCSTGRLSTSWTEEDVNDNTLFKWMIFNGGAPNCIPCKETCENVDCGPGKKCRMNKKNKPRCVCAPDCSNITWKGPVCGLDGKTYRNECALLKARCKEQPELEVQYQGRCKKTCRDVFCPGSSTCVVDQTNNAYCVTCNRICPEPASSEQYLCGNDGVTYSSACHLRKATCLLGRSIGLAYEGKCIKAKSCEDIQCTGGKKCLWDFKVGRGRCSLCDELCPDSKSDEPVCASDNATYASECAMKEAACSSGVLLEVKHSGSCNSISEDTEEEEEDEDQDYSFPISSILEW

[6] = target: Fibroblast growth factor 2 (Homo sapiens) (UniProt P09038); assay: FGF2 binders on small-molecule microarrays, primary screen, biochemical, small-molecule microarray, 635/667 nm fluorescence (AID 1133); conditions: small-molecule microarray binding, FGF2, fluorescence 635/667; higher = more signal
Sequence of Fibroblast growth factor 2 (Homo sapiens) (P09038 whole entry, looked up): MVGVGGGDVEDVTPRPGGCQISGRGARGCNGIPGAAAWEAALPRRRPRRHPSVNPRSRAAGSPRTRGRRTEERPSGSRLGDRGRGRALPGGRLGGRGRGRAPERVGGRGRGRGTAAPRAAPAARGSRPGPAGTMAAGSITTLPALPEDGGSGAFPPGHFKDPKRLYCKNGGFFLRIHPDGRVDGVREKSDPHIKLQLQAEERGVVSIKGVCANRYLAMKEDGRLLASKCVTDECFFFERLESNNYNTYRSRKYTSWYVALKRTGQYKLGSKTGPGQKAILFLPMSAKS

[7] = mitochondrial membrane potential change in A549 cells, profiling panel, cell-based, JC-1 fluorescence, basal, 24 h, 100 nL (AID 1138); conditions: higher = more signal;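 note: A549 lung adenocarcinoma cells under basal conditions with no added stimulus; test concentration not given here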
[8] = system: Lefty1; assay: Lefty1 binders on small-molecule microarrays, primary screen, biochemical, small-molecule microarray, 635/667 nm fluorescence (AID 1139); conditions: small-molecule microarray binding, fluorescence 635/667; higher = more signal
[9] = system: wheat germ agglutinin (Triticum aestivum), Alexa647-labelled; assay: wheat germ agglutinin binders on compound microarrays, profiling panel, artefact control for SMM control-protein annotation, biochemical, small-molecule microarray, 635/667 nm fluorescence (AID 1140); conditions: WGA-A647 binding, 635 nm fluorescence, higher = more signal;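 note: score merges 667 nm feature emission with signal to noise over triplicate slides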
[10] = target: Luciferin 4-monooxygenase (Photinus pyralis) (UniProt P08659); assay: firefly luciferase enzyme inhibitors, primary screen, biochemical, luminescence, purified enzyme, 2006 set (AID 1141); conditions: SteadyGlo luminescence, 30 min, higher = more signal, called active from +8 up or from −8 down;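 note: cell-free assay with purified firefly luciferase at 100 ng per well in PBS; test concentration not given here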
Sequence of Luciferin 4-monooxygenase (Photinus pyralis) (P08659 whole entry, looked up): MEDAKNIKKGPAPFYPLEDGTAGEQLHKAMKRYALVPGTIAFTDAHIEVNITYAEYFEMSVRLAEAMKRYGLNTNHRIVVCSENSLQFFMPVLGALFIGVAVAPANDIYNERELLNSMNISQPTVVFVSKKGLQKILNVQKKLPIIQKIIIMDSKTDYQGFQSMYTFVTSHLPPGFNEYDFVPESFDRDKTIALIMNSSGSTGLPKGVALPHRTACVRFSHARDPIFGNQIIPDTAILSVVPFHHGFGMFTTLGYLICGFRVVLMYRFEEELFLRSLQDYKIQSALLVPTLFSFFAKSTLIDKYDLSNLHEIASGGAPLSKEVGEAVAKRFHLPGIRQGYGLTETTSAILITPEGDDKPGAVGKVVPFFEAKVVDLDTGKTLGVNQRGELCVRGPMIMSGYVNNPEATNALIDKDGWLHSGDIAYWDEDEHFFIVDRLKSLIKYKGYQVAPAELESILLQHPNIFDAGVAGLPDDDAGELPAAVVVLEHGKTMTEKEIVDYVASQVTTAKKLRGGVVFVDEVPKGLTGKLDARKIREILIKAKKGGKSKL

Row | Structure (SMILES) | composite z-score [1] | composite z-score [2] | composite z-score [3] | composite z-score [4] | composite z-score [5] | composite z-score [6] | z-score [7] | composite z-score [8] | composite z-score [9] | z-score [10]
1 | C=CCN(C(=O)C1N(CCOCCO)C(=O)C2C(C(=O)O)C3C=CC21O3)c1ccc(OC)cc1 (stereo not given) | -0.576 and -1.3 | -1.57 and -1.78 | 0.748 and -0.878 | -1.13 and -2.1 | -2.1 and -2.52 | -0.792 and -1.54 | 0.154 and 0.454 | -2.56 and -2.64 | -0.937 and -1.41 | -0.505 (inactive) and -0.392 (inactive)
2 | CCOC(=O)CCN1C(=O)[C@H]2[C@H]3[C@H](O)[C@H](O)CC(=NNC(=O)OCC)[C@@H]3CC[C@H]2C1=O | -0.23 | 0.364 | 0.366 | 0.384 | -0.124 | 0.447 | 0.167 | -0.0407 | -0.368 | 0.406 (inactive)
3 | C=CCN(Cc1ccccc1)C(=O)C(c1cccs1)N(C(=O)/C=C\C(=O)O)c1c(Cl)cccc1CO (stereo not given) | -0.815 and -1.36 | -0.562 and -1.54 | -0.675 and -0.0599 | -2.79 and -3.53 | -1.74 and -2.71 | -2.4 and -1.88 | -0.321 and -0.229 | -1.51 and -1.93 | -0.482 and -1.57 | 1.02 (inactive) and 0.077 (inactive)
4 | O=c1n(-c2ccccc2)c(=O)n2n1CC[C@@H]1C(=NOC[C@@H](O)COCc3ccco3)[C@H]3O[C@H]3[C@@H](O)[C@@H]12 | 0.196 and 1.9 | 0.0776 and -0.425 | 0.828 and -0.367 | -0.309 and -0.105 | 1.15 and 0.461 | 1.02 and 0.96 | -0.642 and -0.729 | 1.43 and 0.459 | -0.392 and 0.0106 | 0.0662 (inactive) and -0.214 (inactive)
5 | C=CCN(CCCCC)C(=O)C1N(C(C)(C)CO)C(=O)C2C(C(=O)O)C3C=CC21O3 (stereo not given) | -0.608 and -2.12 | -0.943 and -0.793 | -0.132 and -1.41 | -2.7 and -1.18 | -1.39 and -2.44 | -2.46 and -1.74 | -0.401 and 0.244 | -1.1 and -1.42 | -0.356 and -1.51 | 0.169 (inactive) and 0.977 (inactive)
6 | CCOC(=O)C[C@H]1[C@H](OC(=O)c2ccccc2-c2ccccc2)[C@@H](NC(=O)c2ccccc2)c2cc(OCCCO)ccc2N1C(=O)c1ccc2ccccc2n1 | 0.861 and 1.4 | 0.547 and 0.311 | -0.0011 and 0.466 | 0.0271 and 0.432 | 0.41 and 1.12 | 0.566 and 0.845 | 1.1 and 0.202 | 0.513 and 0.934 | 0.692 and 0.31 | -0.233 (inactive) and -0.818 (inactive)
7 | C=CCN(C(=O)C1N(c2c(Cl)cccc2CO)C(=O)C2C(C(=O)O)C3C=CC21O3)C(C)(C)C (stereo not given) | -0.687 and -0.455 | 0.0063 and -0.941 | -0.0019 and 0.0154 | -0.925 and -0.724 | -0.85 and -0.957 | -1.46 and -0.409 | -0.868 and 1.49 | -1.33 and -1.93 | -0.0278 and -0.665 | 1.15 (inactive) and -1.5 (inactive)
8 | COc1ccc(-c2ccc3c(n2)CCCN3CC(O)CN2CCCc3nc(-c4ccc(Br)cc4)ccc32)cc1 (stereo not given) | 1.33 and 1.2 | 0.601 and 0.387 | 0.665 and 0.748 | 0.572 and 0.757 | 0.922 and 0.796 | 0.6 and 0.609 | 1.45 and 0.555 | 1.02 and 0.514 | 0.557 and 0.333 | -0.254 (inactive) and 0.147 (inactive)
9 | C[C@@H]1CC[C@H]2C(=O)N3[C@@H](CC[C@@H](C)[C@@H]3c3ccc(-c4ccco4)cc3)C(=O)N2[C@H]1c1ccc(-c2ccco2)cc1 | 2.61 and 1.86 | 1.22 and 0.674 | 1.68 and -0.333 | 1.01 and 0.912 | 1.35 and 1.45 | 0.882 and 1.36 | -0.764 and -0.575 | 1.24 and 1.32 | 1.22 and 1.11 | -2.93 (inactive) and -6.15 (inactive)
10 | COC(=O)C1=C2N(Cc3ccccc3)C(C)=C(C(=O)OC)[C@@H](c3ccccc3)N2C(=O)[C@](O)(C(=O)OC)C1 | 0.0444 and -0.657 | 0.644 and 0.0112 | 0.268 and -0.172 | 0.985 and 0.0539 | 0.419 and 0.587 | 1.71 and 0.858 | 0.218 and 0.136 | 0.911 and 0.508 | 0.526 and -0.342 | -0.0132 (inactive) and 0.18 (inactive)
11 | Cc1cc2c(nc1C)CCCN2CC(C)ON=C[C@@H](C)[C@H](OCc1ccccc1)C(C)C (stereo not given in full) | -0.265 | -1.26 | 0.252 | -0.709 | 0.141 | -0.0657 | -0.7 | 0.254 | -0.911 | 0.765 (inactive)
12 | C=C[C@@H](OC)[C@H](O)c1ccc(O)c(F)c1 | -0.709 and -0.462 | -0.912 and -1.26 | -0.746 and -0.838 | -1.11 and -0.58 | -1.18 and -0.404 | -1.39 and 0.0341 | -0.329 and 0.662 | -1.7 and -0.947 | -0.303 and -0.223 | -0.981 (inactive) and -1.3 (inactive)
13 | C=CCN(Cc1ccccc1)C(=O)C(c1cccs1)N(C(=O)/C=C\C(=O)O)c1ccc(CCO)cc1 (stereo not given) | -1.02 and -0.261 | 0.285 and -0.623 | -0.411 and -0.574 | -1.94 and -2.45 | -1.48 and -1.4 | -1.78 and -1.47 | 0.579 and 0.559 | -1.9 and -1.42 | -0.99 and -0.888 | 0.666 (inactive) and 0.381 (inactive)
14 | C[C@@H]1CN2[C@@H](CC[C@@H](C)[C@@H]2c2ccc(Br)cc2)C(=O)O1 | 0.513 and -0.557 | -1.13 and 0.142 | -0.0732 and 0.591 | -0.459 and -0.964 | -0.138 and 0.0634 | 0.0798 and 0.44 | 1.14 and 1.07 | -0.0013 and 0.133 | -0.556 and 0.125 | -0.678 (inactive) and -1.36 (inactive)
15 | CO[C@@H]1COC(=O)CC=C[C@H](C)[C@@H](NS(=O)(=O)c2ccc(C)cc2)COC(=O)CC=C[C@@H]1C | 0.395 and -0.145 | 0.214 and -0.651 | -0.0379 and -0.578 | 0.0363 and -2.26 | 0.407 and 1.42 | 1.16 and 1.17 | 1.66 and -1.16 | 1.32 and 0.9 | 0.216 and -0.0758 | -0.439 (inactive) and 1.32 (inactive)
16 | CC(C)OC(=O)C=C1C[C@@H](c2cccc(C(F)(F)F)c2)O[C@@H](c2cccc(C(F)(F)F)c2)O1 | 0.143 and 0.877 | 1.17 and 0.699 | 0.805 and 0.224 | 0.795 and 0.302 | -0.618 and -1.57 | -0.496 and -0.841 | 1.52 and 2.59 | -0.392 and -0.925 | 0.627 and 0.443 | -0.864 (inactive) and 0.747 (inactive)
